From PubChem BioAssay (NCATS) come the findings set out here.

Each structure is given as a SMILES string. Inconclusive results are not listed. Activity calls are given as the source filed them. Unless noted, calls follow the shape of the dose curve; as a rule, active = well fitted curve in the direction sought with a large enough effect; inconclusive = small, poorly fitted or top-dose-only effect, or another doubt; inactive = no such curve, though single readings can be large; an effect the other way counts as inactive or inconclusive.

Test [1] can be described thus: Validation screen for small molecules that induce DNA re-replication in MCF 10A normal breast cells (AID 463097). Also: nearly all actives have a fitted effect of over 60% in size. Put shortly:
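Read-out is Hoechst total nuclear intensity by fluorescence scanning imager, flagging increased high-DNA-content nuclei. Compounds were incubated with MCF 10A cells for 48 hr (37 C, 5% CO2) before 40 min staining.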

Test [2] deals with Ubiquitin carboxyl-terminal hydrolase 2 (Homo sapiens) (UniProt O75604). The test is described as follows: qHTS Validation Assay for Inhibitors of Ubiquitin-specific Protease USP2a Using CHOP2 as the Reporter (AID 463106). Put shortly: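 Fluorescence read-out at Ex 485nm/Em 531nm after 60min RT, following addition of 25nM Ub-CHOP2 plus 25nM reporter substrate to USP2 core (10nM) pretreated 30min with compound. Data normalized to NEM full inhibition; concentration-response curves fitted.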
In general terms: qHTS replaces the single test concentration by a dilution series.

Test [3] addresses DNA polymerase III PolC-type (Bacillus subtilis (strain 168)) (UniProt P13267). The test is described as follows: qHTS Validation Assay for the Inhibitors of DNA Replication in Gram-Positive Bacteria (AID 485295).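 Also: reconstituted holoenzyme with PolC plus beta clamp SSB and primase; PicoGreen fluorescence of double-stranded DNA made on primed circular M13 template; series mostly up to about 57 µM.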 Put shortly: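 Double-stranded DNA product detected by PicoGreen fluorescence after EDTA quench. Compound incubated with B. subtilis holoenzyme (PolC, beta subunit, SSB, primase) before substrate addition; primed replication of M13Gori with dNTPs and NTPs at room temperature; DMSO defines 0% inhibition.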

Test [4] concerns the target Tumor susceptibility gene 101 protein (Homo sapiens) (UniProt Q99816). The test is described as follows: qHTS Validation Assay for Iinhibitors of HIV-1 Budding by Blocking the Interaction of PTAP/TSG101 (AID 485342; calls by dose curve). Put shortly: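 Fluorescence polarization of 50 nM FITC-PTAP peptide bound to 10 uM Tsg101 binding domain was read after 20 min room-temperature incubation with compounds, in 10 mM HEPES pH 7.5, 0.15 M NaCl, 0.01% Tween 20.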

Test [5] concerns the target Beta-2 adrenergic receptor (Homo sapiens) (UniProt P07550). The experiment in a line: qHTS validation assay of beta-arrestin-biased ligands of beta2-adrenergic receptor (AID 485366). The gist of the method:
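Screening used a titration range of up to 46 microM in a beta-arrestin recruitment Tango luciferase assay. Cells in 1% FBS medium were treated 18 hr at 37 degrees C, and luminescence was normalized to %Activity.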

The target in test [6] is Thioredoxin reductase 1, cytoplasmic (Rattus norvegicus) (UniProt O89049). The experiment in a line: qHTS Assay for Substrates of Mammalian Selenoprotein Thioredoxin Reductase 1 (TrxR1) (AID 488772).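 Also: series mostly up to about 57 µM; a drop in NADPH fluorescence below the no-compound background marks a TrxR1 substrate.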 Put shortly: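 In this dual-purpose format, potential substrates are identified from the first fluorescence read after selenite addition, not from the 8-minute delta. Rat enzyme is preincubated with NADPH and then with compound at ~22 deg C.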

For test [7] the target is unchanged. The test is described as follows: qHTS Assay for Inhibitors of Mammalian Selenoprotein Thioredoxin Reductase 1 (TrxR1) (AID 488773).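 Also: drop in NADPH fluorescence over an 8 min run after selenite addition; series mostly up to about 57 µM; nearly all actives have a fitted effect of over 40% in size.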 The following applies: Potency: inhibition. The gist of the method:
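Inhibition is scored from the loss of NADPH fluorescence between first and last reads of an 8-min kinetic run. Selenite (400 uM) was the substrate, added after 15 min compound preincubation at room temperature.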

Test [8] deals with Flap endonuclease 1 (Homo sapiens) (UniProt P39748). The experiment in a line: qHTS Validation Assay for the Inhibitors of Human Flap endonuclease 1 (FEN1) (AID 488816). Also: potency is read from the fitted curve at half-maximal effect. The gist of the method: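 Enzyme reagent 10 nM; cpds pinned; 15 min RT preinc.; substrate 50 nM final; reads t=0 and 15 min; no-enzyme buffer wells as neg. control; normalized data, 4-parameter Hill fit.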
Test [9] deals with M-phase phosphoprotein 8 (Homo sapiens) (UniProt Q99549). The test is described as follows: qHTS Validation Assay for Inhibitors for MPP8 Chromodomain Interactions with Methylated Histone Tails (AID 488949).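 Also: AlphaScreen signal from MPP8 chromodomain bound to biotinylated H3K9me3 peptide; top concentration of the series differs between compounds; nearly all actives have a fitted effect of over 55% in size.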 Put shortly: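 AlphaScreen proximity signal from streptavidin donor and Ni-chelate acceptor beads (10 ug/mL each) reported binding of MPP8 to trimethyl-K9 H3(1-18) peptide, both at 50 nM. The complex formed 30 min before a 30 min compound exposure at room temperature, in PBS pH 7.4.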

In test [10] the target is Chromobox protein homolog 1 (Homo sapiens) (UniProt P83916). The test is described as follows: qHTS Validation Assay for Inhibitors of HP1-beta Chromodomain Interactions with Methylated Histone Tails (AID 488953).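 Also: loss of AlphaScreen luminescence from HP1-beta binding biotinylated H3K9me3 peptide; series mostly up to about 110 µM; nearly all actives have a fitted effect of over 50% in size.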 Put shortly: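 Compounds pinned into a preassembled complex of HP1-beta and trimethyl-K9 histone H3(1-18) biotin peptide (50 nM each; PBS pH 7.4, 0.01% Tween-20). After 30 min, bead-based AlphaScreen detection followed.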

The target in test [11] is Methanococcus maripaludis chaperonin (MmCpn) (UniProt Q6LX38). The test is described as follows: High-Throughput Screening for Modulators of Cytosolic Chaperonin Activity: MmCpn Primary Screen (AID 488978).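 Also: 50 nM MmCpn enzyme hydrolysing 30 µM ATP at 37 °C.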 Put shortly:
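ATPase activity of 50 nM MmCpn was assayed with 30 uM ATP, 10 minutes at 37C, after a 5 min compound preincubation at room temperature. ADP production was read as HTRF emission at 590 and 665 nm.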

In test [12] the target is Transient receptor potential cation channel subfamily V member 1 (Homo sapiens) (UniProt Q8NER1). The test is described as follows: HTS Assay for Compounds that Act as Enhancers of the Vanilloid Receptor 1 (AID 488979). Put shortly: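 TRPV1 cells loaded with Fluo-8 calcium dye; compound added and Ca2+ signal (ex 480/em 520 nm) followed 3 min, then capsaicin at EC20 added and read 2 more min to detect enhancement.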

Test [13] addresses Thyrotropin receptor (Homo sapiens) (UniProt P16473). The experiment in a line: qHTS Assay for Antagonists of the Thyroid Stimulating Hormone Receptor (AID 488980). Also: series mostly up to about 58 µM. The gist of the method: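 Inhibition of cAMP raised by EC80 TSH (4 nM final) was read by HTRF, with lysate cAMP competing against cAMP-d2 for cryptate antibody after 30 min at room temperature. The cells were transfected HEK293 held in phosphodiesterase inhibitor RO 20-1724 at 70 uM.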

For test [14], the target named is D(1A) dopamine receptor (Homo sapiens) (UniProt P21728). The test is described as follows: HTS Assay for Allosteric Agonists of the Human D1 Dopamine Receptor: Primary Screen for Agonists (AID 488981). Also: potency is read from the fitted curve at half-maximal effect. The gist of the method:
(§1)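 Tetracycline-induced HEK293 Trex D1 cells with forced coupling to calcium, loaded with no-wash calcium dye; kinetic fluorescence read 180 s after compound addition for agonism, then a further 180 s after an EC20 dopamine challenge for potentiation.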

For test [15] the target is unchanged. The test is described as follows: HTS Assay for Allosteric Agonists of the Human D1 Dopamine Receptor: Primary Screen for Antagonists (AID 488983).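 Also: calcium flux response to an EC80 dopamine challenge measured with no-wash dye; nearly all actives have a fitted effect of over 65% in size.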 Also: potency is read from the fitted curve at half-maximal effect. The gist of the method: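 In this primary screen, compounds are applied to calcium-dye-loaded HEK293 T-REx cells with force-coupled D1 expression induced overnight at 30 C. An EC80 of dopamine follows the 180 s compound phase, and calcium is monitored for a further 180 s.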

Test [16] can be described thus: qHTS Validation Assay to Find Inhibitors of Chronic Active B-Cell Receptor Signaling (AID 485345; active = well fitted curve in the direction sought with a large enough effect in the main read-out, with a control signal flat, not every such curve was filed as active). The gist of the method:
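TMD8 ABC-DLBCL cells stably carrying doxycycline-inducible IkappaBalpha–green luciferase fusion plus unfused red luciferase; compounds 46 uM to 3 nM, 4 h at 37C with doxycycline. Corrected green/red luminescence ratio normalized to 10 uM MG-132 and basal cell wells; curves fitted.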

For test [17], the target named is D(1A) dopamine receptor (Homo sapiens) (UniProt P21728). The test is described as follows: HTS Assay for Allosteric Agonists of the Human D1 Dopamine Receptor: Primary Screen for Potentiators (AID 488982). Put shortly: as §1
The target in test [18] is ATP-dependent 6-phosphofructokinase (Trypanosoma brucei brucei) (UniProt O15648). The experiment in a line: qHTS Validation Assay to Find Inhibitors of T. brucei phosphofructokinase (AID 485368). Conditions: outcome: dose series up to 57.5 µM. The gist of the method:
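PFK-generated ADP was measured after 45 min at room temperature using ADP-Glo. The reaction contained 0.5 mM F6P and 0.1 mM ATP.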

Chain of Tumor susceptibility gene 101 protein (Homo sapiens) (Q99816 whole entry, looked up, the tested form may be a part): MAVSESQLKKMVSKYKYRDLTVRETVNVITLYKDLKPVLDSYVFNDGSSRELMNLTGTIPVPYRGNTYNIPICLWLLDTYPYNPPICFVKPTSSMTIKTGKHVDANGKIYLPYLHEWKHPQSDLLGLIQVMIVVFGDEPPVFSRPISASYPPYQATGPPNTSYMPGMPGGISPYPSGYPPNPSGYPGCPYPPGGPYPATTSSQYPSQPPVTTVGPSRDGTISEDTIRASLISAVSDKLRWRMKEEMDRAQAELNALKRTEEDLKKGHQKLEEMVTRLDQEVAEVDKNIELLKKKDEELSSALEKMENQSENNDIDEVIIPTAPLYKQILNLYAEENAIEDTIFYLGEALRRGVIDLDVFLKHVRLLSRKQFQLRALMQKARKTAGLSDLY
Chain of Transient receptor potential cation channel subfamily V member 1 (Homo sapiens) (Q8NER1 whole entry, looked up): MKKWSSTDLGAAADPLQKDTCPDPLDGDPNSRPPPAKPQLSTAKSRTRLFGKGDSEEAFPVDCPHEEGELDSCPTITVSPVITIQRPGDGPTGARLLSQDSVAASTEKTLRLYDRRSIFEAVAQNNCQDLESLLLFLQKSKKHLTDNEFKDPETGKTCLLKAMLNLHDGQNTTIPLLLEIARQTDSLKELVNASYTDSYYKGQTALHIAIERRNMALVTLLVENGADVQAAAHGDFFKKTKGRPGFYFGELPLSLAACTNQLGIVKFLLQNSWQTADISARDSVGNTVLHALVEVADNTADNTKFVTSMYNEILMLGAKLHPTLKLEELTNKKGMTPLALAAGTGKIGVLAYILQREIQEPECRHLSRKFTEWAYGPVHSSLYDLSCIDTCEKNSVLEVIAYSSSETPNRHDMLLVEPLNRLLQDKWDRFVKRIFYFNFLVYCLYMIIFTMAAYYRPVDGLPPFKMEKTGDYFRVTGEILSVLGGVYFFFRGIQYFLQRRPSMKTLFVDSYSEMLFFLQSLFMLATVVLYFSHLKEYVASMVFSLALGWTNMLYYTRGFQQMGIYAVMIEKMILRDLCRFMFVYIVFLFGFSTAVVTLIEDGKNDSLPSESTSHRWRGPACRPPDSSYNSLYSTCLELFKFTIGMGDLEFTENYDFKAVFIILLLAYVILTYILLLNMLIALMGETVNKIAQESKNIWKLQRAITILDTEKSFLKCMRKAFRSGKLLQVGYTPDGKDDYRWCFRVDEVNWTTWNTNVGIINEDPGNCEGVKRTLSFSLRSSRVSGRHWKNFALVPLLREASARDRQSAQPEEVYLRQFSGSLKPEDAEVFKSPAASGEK
Chain of D(1A) dopamine receptor (Homo sapiens) (P21728 whole entry, looked up): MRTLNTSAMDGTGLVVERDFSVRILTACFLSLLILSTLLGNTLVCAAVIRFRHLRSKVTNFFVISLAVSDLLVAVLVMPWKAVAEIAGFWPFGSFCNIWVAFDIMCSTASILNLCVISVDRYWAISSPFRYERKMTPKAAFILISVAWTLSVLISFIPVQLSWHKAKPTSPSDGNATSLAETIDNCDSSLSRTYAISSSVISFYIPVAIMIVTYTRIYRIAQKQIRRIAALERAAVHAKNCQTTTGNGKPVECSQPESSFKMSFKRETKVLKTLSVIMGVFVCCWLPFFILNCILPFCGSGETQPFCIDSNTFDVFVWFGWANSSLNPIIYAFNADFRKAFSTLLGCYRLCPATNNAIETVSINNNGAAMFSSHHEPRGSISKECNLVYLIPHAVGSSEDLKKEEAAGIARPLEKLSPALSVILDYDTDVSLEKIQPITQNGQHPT
Chain of Chromobox protein homolog 1 (Homo sapiens) (P83916 whole entry, looked up): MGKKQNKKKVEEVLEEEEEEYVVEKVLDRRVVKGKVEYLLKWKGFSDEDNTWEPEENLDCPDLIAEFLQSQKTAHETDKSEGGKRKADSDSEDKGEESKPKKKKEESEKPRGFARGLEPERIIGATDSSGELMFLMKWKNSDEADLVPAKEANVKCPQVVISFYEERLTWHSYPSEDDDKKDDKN
Chain of Methanococcus maripaludis chaperonin (MmCpn) (Q6LX38 1-543): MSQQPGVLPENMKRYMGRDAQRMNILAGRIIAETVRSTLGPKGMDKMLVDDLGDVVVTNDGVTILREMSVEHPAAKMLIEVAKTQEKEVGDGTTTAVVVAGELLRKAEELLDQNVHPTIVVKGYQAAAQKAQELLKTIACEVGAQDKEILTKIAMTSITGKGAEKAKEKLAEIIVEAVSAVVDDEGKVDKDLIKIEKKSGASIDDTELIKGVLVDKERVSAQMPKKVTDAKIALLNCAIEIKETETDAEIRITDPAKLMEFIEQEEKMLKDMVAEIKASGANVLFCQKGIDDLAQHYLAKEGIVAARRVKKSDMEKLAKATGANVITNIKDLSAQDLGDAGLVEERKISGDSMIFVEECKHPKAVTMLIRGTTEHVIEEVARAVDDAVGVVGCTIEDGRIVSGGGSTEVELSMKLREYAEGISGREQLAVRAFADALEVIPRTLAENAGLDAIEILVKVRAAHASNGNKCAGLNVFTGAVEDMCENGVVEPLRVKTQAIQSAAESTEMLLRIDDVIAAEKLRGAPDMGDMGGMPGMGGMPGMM
Chain of Ubiquitin carboxyl-terminal hydrolase 2 (Homo sapiens) (O75604 whole entry, looked up): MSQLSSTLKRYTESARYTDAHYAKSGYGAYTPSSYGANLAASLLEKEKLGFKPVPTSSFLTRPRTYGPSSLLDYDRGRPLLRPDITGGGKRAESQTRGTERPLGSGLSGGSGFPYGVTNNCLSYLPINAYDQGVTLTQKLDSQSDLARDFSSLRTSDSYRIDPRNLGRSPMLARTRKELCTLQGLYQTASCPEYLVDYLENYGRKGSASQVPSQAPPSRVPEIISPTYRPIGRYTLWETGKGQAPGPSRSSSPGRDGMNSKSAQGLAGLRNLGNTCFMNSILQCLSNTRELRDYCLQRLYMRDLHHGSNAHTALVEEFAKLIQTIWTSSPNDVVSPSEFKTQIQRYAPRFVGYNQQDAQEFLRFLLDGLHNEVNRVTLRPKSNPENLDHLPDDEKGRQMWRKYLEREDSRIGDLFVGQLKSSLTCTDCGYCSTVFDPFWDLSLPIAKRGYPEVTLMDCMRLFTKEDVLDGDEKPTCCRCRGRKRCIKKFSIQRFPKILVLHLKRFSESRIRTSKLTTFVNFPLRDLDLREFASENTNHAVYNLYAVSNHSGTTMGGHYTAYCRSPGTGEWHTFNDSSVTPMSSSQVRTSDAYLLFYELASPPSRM
Chain of M-phase phosphoprotein 8 (Homo sapiens) (Q99549 whole entry, looked up): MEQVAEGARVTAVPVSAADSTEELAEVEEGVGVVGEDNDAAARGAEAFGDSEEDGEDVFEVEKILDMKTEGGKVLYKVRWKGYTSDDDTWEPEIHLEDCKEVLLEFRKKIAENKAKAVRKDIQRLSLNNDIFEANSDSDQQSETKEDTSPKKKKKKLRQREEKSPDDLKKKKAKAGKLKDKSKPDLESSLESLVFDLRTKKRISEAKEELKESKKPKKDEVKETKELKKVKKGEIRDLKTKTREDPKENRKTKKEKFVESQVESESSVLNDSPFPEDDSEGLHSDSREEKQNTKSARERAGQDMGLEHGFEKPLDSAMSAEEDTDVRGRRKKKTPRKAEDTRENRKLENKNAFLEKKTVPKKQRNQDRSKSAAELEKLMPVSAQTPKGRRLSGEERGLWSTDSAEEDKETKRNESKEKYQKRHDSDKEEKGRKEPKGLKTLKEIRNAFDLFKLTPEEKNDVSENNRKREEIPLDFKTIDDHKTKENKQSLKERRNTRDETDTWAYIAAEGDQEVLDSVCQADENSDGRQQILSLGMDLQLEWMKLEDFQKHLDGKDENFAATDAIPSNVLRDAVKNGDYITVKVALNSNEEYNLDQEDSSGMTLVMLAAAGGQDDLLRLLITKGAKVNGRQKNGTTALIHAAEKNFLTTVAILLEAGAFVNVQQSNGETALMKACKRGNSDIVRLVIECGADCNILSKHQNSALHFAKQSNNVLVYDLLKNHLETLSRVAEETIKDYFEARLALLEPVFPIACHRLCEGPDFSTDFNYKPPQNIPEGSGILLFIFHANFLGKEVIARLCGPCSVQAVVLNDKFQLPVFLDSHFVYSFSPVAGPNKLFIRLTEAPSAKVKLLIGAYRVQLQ
Chain of Thioredoxin reductase 1, cytoplasmic (Rattus norvegicus) (O89049 whole entry, looked up): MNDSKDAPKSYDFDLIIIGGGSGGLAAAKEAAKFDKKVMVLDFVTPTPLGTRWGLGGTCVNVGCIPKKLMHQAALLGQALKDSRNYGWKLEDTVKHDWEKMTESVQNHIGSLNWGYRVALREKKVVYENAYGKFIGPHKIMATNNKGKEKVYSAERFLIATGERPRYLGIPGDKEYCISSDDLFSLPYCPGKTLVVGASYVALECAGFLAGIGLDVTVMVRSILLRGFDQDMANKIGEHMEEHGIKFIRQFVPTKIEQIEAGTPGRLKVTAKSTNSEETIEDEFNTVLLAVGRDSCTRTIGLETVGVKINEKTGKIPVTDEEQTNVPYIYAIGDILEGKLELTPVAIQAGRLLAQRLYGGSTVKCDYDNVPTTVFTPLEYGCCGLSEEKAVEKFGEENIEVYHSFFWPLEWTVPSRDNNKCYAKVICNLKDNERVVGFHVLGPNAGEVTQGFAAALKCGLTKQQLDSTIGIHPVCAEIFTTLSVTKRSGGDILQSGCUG
Chain of Flap endonuclease 1 (Homo sapiens) (P39748 whole entry, looked up): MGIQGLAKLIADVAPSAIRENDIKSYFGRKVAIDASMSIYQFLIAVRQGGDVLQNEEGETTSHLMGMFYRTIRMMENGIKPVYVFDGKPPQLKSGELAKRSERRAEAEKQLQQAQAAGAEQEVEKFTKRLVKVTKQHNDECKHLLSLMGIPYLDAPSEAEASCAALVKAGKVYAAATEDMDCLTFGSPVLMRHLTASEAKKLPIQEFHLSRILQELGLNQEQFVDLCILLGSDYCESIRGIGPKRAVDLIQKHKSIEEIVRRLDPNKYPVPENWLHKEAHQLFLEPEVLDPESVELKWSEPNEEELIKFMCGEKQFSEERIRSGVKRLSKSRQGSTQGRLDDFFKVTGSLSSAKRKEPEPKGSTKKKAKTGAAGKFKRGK

As to `NNCCc1ccccc1`, the Potency entry in [1], in [3], in test [7], in [8], in test [9] and in test [10] was “inactive” each time. For the same compound, the Potency result in [14] and in test [15] was “inactive” throughout. Also, the outcome in test [2], in test [4], in test [5], in test [6], in test [11] and in [12] was inactive. For the same compound, the compound was classed as inactive in test [13].

Consider `Cc1cccc(-c2[nH]c(C(C)(C)C)nc2-c2ccc3nccnc3c2)n1`, for which the call in test [2], in [4], in test [16], in test [5], in test [6] and in test [11] was inactive. Moreover, the Potency result in test [3], in [7], in test [8], in test [9], in test [10] and in test [14] was “inactive” each time. The Potency result in test [15] was “inactive”.

For `NC[C@H](O)c1ccc(O)c(O)c1`, the Potency entry in test [1], in test [3], in test [9], in test [10] and in [17] was “inactive” throughout. Moreover, the call in [2], in [4], in test [16], in test [5], in [6] and in test [11] was inactive. Moreover, the result in test [12] was inactive. Further, the Potency in test [8] was 2120 nM (active); in [14], 2240 nM (active); in test [15] it was 2000 nM (active).

`Cc1cnc(NC(=O)C2=C(O)c3ccccc3S(=O)(=O)N2C)s1`: the Potency result in test [1], in test [3], in [9], in [10], in test [14] and in test [15] was “inactive” each time. For the same compound, the call in [4], in [5], in test [6] and in test [11] was inactive.

As to `C[C@]12CCC(=O)C=C1CC[C@@H]1[C@@H]2[C@@H](O)C[C@@]2(C)[C@H]1CC[C@]2(O)C(=O)CO`, the result in [2], in test [4], in test [5], in [18], in test [6] and in test [11] was inactive. Besides, the Potency entry in test [3], in test [7], in test [8], in test [9], in test [10] and in [14] was “inactive” throughout. Besides, the Potency result in [15] is “inactive”.

Take `NS(=O)(=O)c1cc2c(cc1Cl)NC=NS2(=O)=O`: the Potency result in test [1], in test [3], in test [7], in test [8], in [9] and in [10] was “inactive” in each case. Further, the Potency result in [14], in test [17] and in test [15] was “inactive” each time. Further, the result in test [2], in test [4], in test [16], in test [5], in test [6] and in [11] was inactive. Further, the outcome in test [12] and in test [13] was inactive.

For `OC(CCN1CCCCC1)(c1ccccc1)C1CC2C=CC1C2` (configuration not stated), the compound was classed as inactive in [2], in [4], in test [16], in [5], in test [18] and in test [6]. In addition, in test [11], the outcome was inactive. The Potency entry in test [3], in test [7], in [8], in test [9], in test [10] and in test [14] was “inactive” in each case. Besides, the Potency result in [15] was “inactive”.
